Screens as filed in PubChem.
FMDV inh = antivirals against foot and mouth disease virus; 410,000 tested, 1.2% active; FMDV antiviral cell-based qHTS; Potency, µM (top dose mostly 57.9 µM), inactives show at the top dose activity change, negative = inhibition, most hits filed as inhibitors; calls by dose curve; tested in HEK293T cells; also: read-out not given here; potency is read from the fitted curve at half-maximal effect; % is scaled to controls: 0 for no effect and ±100 for the full control effect; nearly all actives have a fitted effect of over 45% in size
Lassa entry inh = blocks Lassa virus binding to or entry into cells; Lassa virus pseudotype entry inhibition, cell reporter; AID 540256; 300,000 tested, 1.2% active; Potency, µM (top dose mostly 37.9 µM), for inactives: at the highest dose activity change, negative = inhibition, hits mostly inhibitors; calls by dose curve; tested in HEK293 cells; also: potency is read from the fitted curve at half-maximal effect; % is scaled to controls: 0 for no effect and ±100 for the full control effect; nearly all actives have a fitted effect of over 50% in size
HCMV inh = human cytomegalovirus inhibition. 410,000 tested, 4.5% active. activity change, negative = inhibition, % at 57.5 µM. HFF cells, HCMV-luciferase reporter, 72 h; hits give low values. AID 1259415; in the data active = activity change below about -60%; inconclusive = no clear call, values can overlap the other calls; inactive = above about -39%; also: % is scaled to controls: 0 for no effect and ±100 for the full control effect
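Steps: HFFs plated, 16 h 37C; compounds added; HCMV-luciferase added to MOI 1 PFU/cell; 72 h 37C; OneGlo reagent, 5 min room temperature; luminescence read, normalized to controls.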
MARV entry inh = blocks Marburg virus binding to or entry into cells | Marburg virus pseudotyped entry inhibition, cell reporter | Potency, µM (doses to about 37.8 µM), without a hit: at the top dose activity change, negative = inhibition, hits mostly inhibitors | 300,000 tested, 1.8% active; calls by dose curve; tested in HEK293 cells; also: potency is read from the fitted curve at half-maximal effect; % is scaled to controls: 0 for no effect and ±100 for the full control effect
SARS PLP yeast = inhibitors of SARS-CoV papain-like protease in yeast. S. cerevisiae expressing SARS-CoV PLpro, growth rescue. Potency, µM (highest dose often 32.9 µM), for inactives: top-dose activity, positive = growth rescue, actives largely listed as activators. AID 485353. 330,000 tested, 0.19% active; calls by dose curve; also: potency is read from the fitted curve at half-maximal effect; 0% is about no effect; nearly all actives have a fitted effect of over 55% in size
HCV inh = inhibitors of hepatitis C virus infection | Huh7.5.1 HCVcc-Cre infection, luciferase reporter, 44 h | Potency, µM (series often up to 41.8 µM), without a hit: at the top dose activity change, negative = inhibition, usual class: inhibitors | 340,000 tested, 3.4% active; active = well fitted inhibition curve with a large enough effect; inconclusive = small, poorly fitted or top-dose-only effect, or another doubt; inactive = no such curve, though single readings can be large or run the other way; also: potency is read from the fitted curve at half-maximal effect; % is scaled to controls: 0 for no effect and ±100 for the full control effect
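Cells (1,000/well) were plated 4 h before compound, then infected with HCVcc-Cre virus (~0.5 moi). After 44 h further culture, infection was read as luciferase luminescence following a 15 min substrate incubation at room temperature.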
The depositor's hits bear a star; u = inconclusive; x = no result shown; [ ] = another dose, or the depositor's remark. Shown are actives, neighbours in structure and some others; about 8% of the full set was active somewhere.

SMILES	FMDV inh	Lassa entry inh	HCMV inh	MARV entry inh	SARS PLP yeast	HCV inh
Cc1ccc(-c2cc(C(=O)Nc3nccs3)c3ccccc3n2)c(C)c1	u	u	-87*	u	-24%	10µM*
CC1(c2nnc(-c3ccccc3)o2)CC(c2ccc([N+](=O)[O-])cc2)=NO1 (centres undefined)	-11%	x	-68*	x	x	u
O=C(c1cc(COc2ccc3ncccc3c2)on1)N1CCCC1	-23%	-10%	u	u	-6%	7.1µM*
CC(=O)N1CC2=C(CCCC2)C(C)CC12CCCCC2 (centres undefined)	x	x	x	-18%	x	x
CCOC(=O)COc1ccccc1/C=C\[N+](=O)[O-]	14µM*	13µM*	x	16µM*	-108%	u
COc1ccccc1N(C)S(=O)(=O)c1ccc(C(=O)Nc2nccs2)cc1	0%	x	u	x	1%	11µM*
O[C@H](CCCN1CCN(c2ncc(F)cn2)CC1)c1ccc(F)cc1	-18%	x	x	x	x	x
COc1ccc(Cn2c(=O)[nH]c3cc(C(=O)N4CCN(c5cc(C)ccc5C)CC4)ccc3c2=O)cc1	-21%	21%[46.1 µM]	-12	u	x	x
COC(=O)c1c(NC(=O)CSc2ncnc3ccccc23)sc(C)c1C	-20%	u	-26	3%[46.1 µM]	x	18µM*
CCc1ccccc1Nc1nc2ccccc2n2cnnc12	-24%	7%[46.1 µM]	-20	13%[46.1 µM]	x	x
COc1ccc(-c2nnc(C3CCN(S(=O)(=O)c4cccc(Cl)c4)CC3)o2)cc1	-22%	12%[46.1 µM]	-94*	-2%[46.1 µM]	x	x
CCCC(C(=O)NCc1cccc(Cl)c1)N1Cc2ccccc2C1=O (centres undefined)	2%	-12%[46.1 µM]	-4	x	x	x
CCOC(=O)[C@]12CCC=C1N(Cc1ccc(Cl)cc1Cl)C(=O)[C@H](CC(=O)NCc1ccc(OC)c(OC)c1)C2	u	x	-93*	x	x	x
COc1ccc(/C=C/c2cc(-c3ccc(C)cc3)o[n+]2C)cc1	2.8µM*	u	-104*	u	-11%	u
CC(C)[C@H](NC(=O)OC(C)(C)C)c1nnc(S(=O)(=O)Cc2c(F)cccc2Cl)o1	35µM*	-5%	-76*	-3%	-12%	u
CN(C)CCNC(=O)c1ccc2c(c1)NC(=O)c1ccccc1S2	-12%	x	-11	x	0%	8.9µM*
Cc1ccc(C)c(CSCc2nc3ccccc3[nH]2)c1	u	x	-73*	x	-7%	u
Cc1cc(NC(=O)c2ccccc2)ccc1NC(=O)Cc1ccccc1	13%	1%	-24	3%	0%	2%
COCCCNC(=O)CCCCn1c(=O)c2ccccc2n(CC(=O)Nc2ccc(C)cc2C)c1=O	-1%	-12%[46.1 µM]	-5	u	x	x
CCOC(=O)c1sc2ncnc(N3CCN(C(=O)OCC)CC3)c2c1C	16µM*	u	u	-16%	29%	-30%
Cc1ccccc1-n1ncc2c1CC(C)(C)CC2NC(=O)C1CCC1 (centres undefined)	12%	x	-29	x	-3%	6%
C=C(C)C(=O)OC1(C(F)(F)F)Oc2cc(C)ccc2NC1=O (centres undefined)	-29%	-20%	-95*	u	-35%	8%
COc1ccc(CCNc2ncnc3sc(C)cc23)cc1OC	32µM*	u	-70*	u	-7%	2.2µM*
O=[N+]([O-])c1ccc(-[n+]2c(-c3ccccc3)cc(-c3ccccc3)cc2-c2ccccc2)cc1	-12%	x	u	x	-5%	-12%
CCCCCCCCCCCCCCCC(=O)Nc1ccn(C2OC(CO)C(O)C2O)c(=O)n1 (centres undefined)	-18%	-7%[46.1 µM]	-98*	u	x	-27%
SMILES	FMDV inh	Lassa entry inh	HCMV inh	MARV entry inh	SARS PLP yeast	HCV inh
Cc1cc(C(C)(C)CC(C)(C)C)ccc1OCCOCC[N+](C)(C)Cc1ccccc1	u	x	-94*	x	x	2.8µM*
Cc1cc(C)cc(CC(=O)N2CCC2(C)C(=O)NS(=O)(=O)c2cc(C)ccc2F)c1 (centres undefined)	-5%	x	-11	x	x	x
COc1ccccc1CNC(=O)CN1C(=O)NC(Cc2ccccc2)(c2ccccc2)C1=O (centres undefined)	-10%	-18%	-12	u	0%	-23%
CCOc1ccc(OCC)c(NC(=O)CSc2nc3cccnc3n2C)c1	18µM*	-28%	-63*	-21%	-2%	6.3µM*
CC(C)CCn1c(SCC(=O)NC2CC2)nc2cc(Cl)ccc2c1=O	-8%	8%	9	21%	0%	8%
O=S(=O)(Nc1ccc2c(c1)OCO2)c1cccs1	55%	18%	4	13%	-2%	u
Cc1ccc(S(=O)(=O)c2c(C)nn(C(C)(C)C)c2OC(=O)C(C)(C)C)cc1	u	u	32	u	-29%	u
Cc1ccccc1/C=C/C(=O)N1CCOCC1	9%	15%[46.1 µM]	22	1%[46.1 µM]	-1%	5%
Cc1n[nH]c(C)c1S(=O)(=O)N1CCc2ccccc2C1	9%	x	2	x	12%	10%
Cn1ncc(SCc2ccccc2)c(Cl)c1=O	u	u	-80*	u	1%	-69%
CCOc1cc([C@@H]2C[C@H]3CN(c4ccccc4)C(=O)[C@]34CCCN24)ccc1OC	4%	x	-69*	u	0%	u
COc1cccc(-n2nc(C#N)c(Cl)cc2=O)c1	11µM*	u	-96*	u	-18%	u
CCOC(=O)Nc1ccc(C)cc1NC(=O)OCC	-10%	12%	0	14%	1%	-27%
O=C(Nc1ncc(Cc2ccc(SC(F)F)cc2)s1)c1ccc(OC(F)F)cc1	u	u	-86*	5.6µM*	4%	u
C=CCC1(CC=C)CCCN1C(=O)c1cc(COc2ccc(C)nc2)on1	u	x	-76*	x	1%	0.79µM*
CC1CCN(C(=O)c2ccc(NS(=O)(=O)c3ccc4[nH]c(=O)[nH]c4c3)cc2)CC1	-15%	19%	-98*	3%[46.1 µM]	-3%	u
C=C1C(=O)O[C@H]2[C@H]1[C@@H](O)CC(=C)[C@@H]1CC(=O)[C@@H](C)[C@H]21	22µM*	u	x	u	0%	u
CC(=O)C1=NN(c2ccccc2)C(c2ccc3c(c2)OCO3)N1c1ccccc1 (centres undefined)	-23%	-17%	u	1%	3%	u
COc1cnn(-c2ccccc2)c(=O)c1SCc1ccc(Cl)c(Cl)c1	u	-5%	-25	0%	-2%	-1%
CC(=O)Oc1cc(C)c(OC(C)=O)c2ccccc12	x	x	-12	x	x	x
Cc1sc2ncnc(SC(C)C(=O)N3c4ccccc4Sc4ccccc43)c2c1C (centres undefined)	-25%	u	u	11µM*	-25%	u
COc1ccc(C2N(C(C)=O)CCCN2S(=O)(=O)c2ccc(C)cc2)cc1 (centres undefined)	9%	u	-62*	-11%[46.1 µM]	1%	-19%
COc1ccc(CN2C(=O)C(C)Nc3ncnc(N4CCN(c5ccccc5)CC4)c32)cc1 (centres undefined)	-18%	x	-13	x	2%	-26%
